Here are results for 24 compounds from PubChem BioAssay (Tox21).

Where “and” joins values, the source holds several entries; their conditions need not be identical. Equal values may be shown once. Results filed as inconclusive are left out. A structure can be active in one record and inactive in another. Calls of active or inactive are those of the source. Unless noted, calls come from the whole dose curve; as a rule, active = well fitted curve in the direction sought with a large enough effect in the repeat runs; inconclusive = weak or mixed curves; inactive = no such curve, though single readings can be large; an effect the other way counts as inactive or inconclusive.

The target of assay [1] is Luciferin 4-monooxygenase (Photinus pyralis) (UniProt P08659). The assay can be described thus: qHTS assay to identify small molecule inhibitors of firefly luciferase (AID 1224835). Note: nearly all actives have a fitted effect of over 25% in size. Note: potency is the fitted concentration of half-maximal effect. The conditions noted are these: purified P. pyralis luciferase, luminescence inhibition; series mostly up to 115 µM. A digest of the protocol: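 Biochemical qHTS: compounds run as interplate titrations against purified firefly enzyme, with D-luciferin and ATP each at its KM concentration. Light output recorded by CCD imaging.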
Sequence of Luciferin 4-monooxygenase (Photinus pyralis) (P08659 whole entry, looked up): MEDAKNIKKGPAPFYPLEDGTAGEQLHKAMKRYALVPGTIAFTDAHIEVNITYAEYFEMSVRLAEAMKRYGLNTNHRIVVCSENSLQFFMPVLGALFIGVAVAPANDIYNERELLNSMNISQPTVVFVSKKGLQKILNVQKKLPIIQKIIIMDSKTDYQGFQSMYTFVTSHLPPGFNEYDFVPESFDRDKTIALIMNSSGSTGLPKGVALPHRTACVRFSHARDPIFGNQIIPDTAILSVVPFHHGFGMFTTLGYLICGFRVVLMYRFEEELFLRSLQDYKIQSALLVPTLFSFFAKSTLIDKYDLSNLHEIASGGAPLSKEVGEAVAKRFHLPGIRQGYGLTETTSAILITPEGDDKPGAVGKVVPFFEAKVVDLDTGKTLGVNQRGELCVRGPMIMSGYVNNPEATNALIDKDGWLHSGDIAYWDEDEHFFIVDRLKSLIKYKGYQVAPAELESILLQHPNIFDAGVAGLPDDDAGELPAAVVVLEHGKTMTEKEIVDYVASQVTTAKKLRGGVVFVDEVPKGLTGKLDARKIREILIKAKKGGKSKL
Background: qHTS replaces the single test concentration by a dilution series.

The nature of assay [2]: qHTS assay to identify small molecule agonists of the constitutive androstane receptor (CAR) signaling pathway - cell viability counter screen (AID 1224836). Note: nearly all actives have a fitted effect of over 45% in size. Note: potency is the fitted concentration of half-maximal effect. The settings on record: HepG2-CYP2B6-hCAR viability, CellTiter-Fluor, 23 h, PK11195 added to every well; series mostly up to 92.4 µM. A digest of the protocol: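 Using CellTiter-Fluor, viability of HepG2 cells harbouring hCAR and CYP2B6-2.2kb was measured following 23 h incubation with a 15-concentration compound series plus PK11195 (0.75 uM final).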

Assay [3] is described as follows: qHTS assay to identify small molecule antagonists of the constitutive androstane receptor (CAR) signaling pathway - cell viability counter screen (AID 1224837). Note: nearly all actives have a fitted effect of over 45% in size. Note: potency is the fitted concentration of half-maximal effect. The conditions noted are these: HepG2-CYP2B6-hCAR viability, CellTiter-Fluor, 23 h, co-treated with 50 nM CITCO; series mostly up to 92.4 µM. A digest of the protocol: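 To flag cytotoxic false antagonists, HepG2 hCAR/CYP2B6-2.2kb cells were treated 23 hr with 15-concentration compound series and 50 nM CITCO at 37 C/5% CO2; CellTiter-Fluor fluorescence was the measured end point.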

In assay [4] the target is Nuclear receptor subfamily 1 group I member 3 (Homo sapiens) (UniProt Q14994). The assay can be described thus: qHTS assay to identify small molecule antagonists of the constitutive androstane receptor (CAR) signaling pathway (AID 1224838). Note: nearly all actives have a fitted effect of over 40% in size. Note: potency is the fitted concentration of half-maximal effect. The settings on record: HepG2-CYP2B6-hCAR luciferase, CITCO-stimulated, 24 h; series mostly up to 92.4 µM. A digest of the protocol: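 Human hepatoma HepG2 cells expressing hCAR and a CYP2B6 promoter (2.2 kb) luciferase construct; compound titration (15 points) with 50 nM CITCO final, 24 h at 37 C/5% CO2; luminescence via ONE-Glo after 30 min at room temperature.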
Sequence of Nuclear receptor subfamily 1 group I member 3 (Homo sapiens) (Q14994 whole entry, looked up): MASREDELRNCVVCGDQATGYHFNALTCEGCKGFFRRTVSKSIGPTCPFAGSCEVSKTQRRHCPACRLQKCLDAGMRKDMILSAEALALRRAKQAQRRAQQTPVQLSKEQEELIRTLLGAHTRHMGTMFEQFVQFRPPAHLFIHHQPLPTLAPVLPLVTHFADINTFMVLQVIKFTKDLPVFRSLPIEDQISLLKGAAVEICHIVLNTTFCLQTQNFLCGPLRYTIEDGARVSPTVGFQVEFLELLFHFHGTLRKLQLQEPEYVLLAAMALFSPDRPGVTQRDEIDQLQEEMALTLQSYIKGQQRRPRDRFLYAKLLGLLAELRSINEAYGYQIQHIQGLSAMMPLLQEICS

Assay [5] shares this target. The assay can be described thus: qHTS assay to identify small molecule agonists of the constitutive androstane receptor (CAR) signaling pathway (AID 1224839). Note: nearly all actives have a fitted effect of over 15% in size. Note: potency is the fitted concentration of half-maximal effect. The settings on record: HepG2 hCAR CYP2B6-luciferase, agonist mode, 24 h; series mostly up to 92.4 µM. A digest of the protocol:
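Double-stable HepG2 cells (hCAR, CYP2B6-2.2kb) seeded 4 h before compound addition. Exposure 24 h with 0.75 uM PK11195 final. Luciferase detected by ONE-Glo.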

A short description of assay [6]: qHTS assay to identify small molecule antagonists of the estrogen related receptor signaling pathway with the pleiotropic PPARgamma coactivator (PGC) from Tox21 10K library - cell viability counter screen (AID 1224840; active = well fitted cell-killing curve with a large enough effect in the repeat runs, not every such curve was filed as active; note: nearly all actives have a fitted effect of over 40% in size; note: potency is the fitted concentration of half-maximal effect). The settings on record: PGC/ERR reporter cells viability, CellTiter-Fluor, 17.5 h; series mostly up to 92.4 µM. A digest of the protocol: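 Seeded PGC/ERR cells (2,000/well, 6 h, 37 C/5% CO2) get compound by pin tool; 17.5 h incubation at 37 C; CellTiter-Fluor added, 30 min, fluorescence measured.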

Assay [7] can be described thus: qHTS assay to identify small molecule antagonists of the estrogen related receptor signaling pathway with the pleiotropic PPARgamma coactivator (PGC) from Tox21 10K library (AID 1224841; call rule not given here; note: actives are mostly falling curves and most rising ones were filed inactive; nearly all actives have a fitted effect of over 50% in size). The settings on record: PGC/ERR reporter cell line, ONE-Glo luciferase, 18 h; series mostly up to 92.4 µM. A digest of the protocol: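 Test chemicals dissolved in DMSO were applied to pre-incubated (6 h) PGC/ERR cells at 2,000 cells/well for an 18 h, 37 C treatment; reporter luminescence was then read using One-Glo.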

The nature of assay [8]: qHTS assay to identify small molecule agonists of the estrogen related receptor signaling pathway with the pleiotropic PPARgamma coactivator (PGC) from Tox21 10K library (AID 1224842). Note: nearly all actives have a fitted effect of over 15% in size. Note: potency is the fitted concentration of half-maximal effect. The settings on record: PGC/ERR reporter cell line, luciferase ONE-Glo, 18 h; series mostly up to 92.4 µM. A digest of the protocol: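 PGC/ERR reporter cell line, 2,000 cells per well, incubated 6 h at 37 C before 23 nL compound in DMSO was added. After 18 h at 37 C, One-Glo luminescence read following 30 min at room temperature.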

Assay [9] deals with Thyrotropin receptor (Homo sapiens) (UniProt P16473). Kind of assay: qHTS assay to identify small molecule agonists of the thyroid stimulating hormone receptor (TSHR) signaling pathway (AID 1224843; calls by dose curve; note: nearly all actives have a fitted effect of over 45% in size). The settings on record: TSHR-HEK293 cells, cAMP HTRF, agonist mode, 30 min; series mostly up to 92.4 µM. A digest of the protocol: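 HEK293/TSHR, 800 cells/well; cpd 30 min RT; add cAMP-d2 + anti-cAMP-cryptate, 1 h RT; fluorescence read on plate reader. 15-pt titration, n=3.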
Sequence of Thyrotropin receptor (Homo sapiens) (P16473 whole entry, looked up): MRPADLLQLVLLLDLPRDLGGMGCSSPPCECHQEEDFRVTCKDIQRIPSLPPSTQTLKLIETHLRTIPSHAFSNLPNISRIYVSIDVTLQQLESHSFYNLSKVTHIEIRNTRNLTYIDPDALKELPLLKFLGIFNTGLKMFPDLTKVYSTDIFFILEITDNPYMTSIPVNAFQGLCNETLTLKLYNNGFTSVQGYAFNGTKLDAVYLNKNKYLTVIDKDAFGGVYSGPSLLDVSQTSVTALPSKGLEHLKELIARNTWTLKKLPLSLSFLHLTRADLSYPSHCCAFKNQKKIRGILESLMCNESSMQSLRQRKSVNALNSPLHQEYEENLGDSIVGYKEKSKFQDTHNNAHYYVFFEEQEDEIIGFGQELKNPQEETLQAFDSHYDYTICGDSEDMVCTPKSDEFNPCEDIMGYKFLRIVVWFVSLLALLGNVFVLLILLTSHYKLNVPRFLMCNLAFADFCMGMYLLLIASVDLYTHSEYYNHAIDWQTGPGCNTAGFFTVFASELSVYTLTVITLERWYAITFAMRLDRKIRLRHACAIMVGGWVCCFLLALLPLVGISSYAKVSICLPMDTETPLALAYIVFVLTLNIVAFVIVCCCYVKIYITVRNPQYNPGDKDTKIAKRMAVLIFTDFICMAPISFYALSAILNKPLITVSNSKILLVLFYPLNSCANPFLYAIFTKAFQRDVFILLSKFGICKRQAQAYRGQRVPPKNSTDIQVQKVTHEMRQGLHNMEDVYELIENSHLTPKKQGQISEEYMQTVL

Assay [10] in a line: qHTS assay to identify small molecule agonists of the hypoxia (HIF-1) signaling pathway - cell viability counter screen (AID 1224844; calls by dose curve; note: nearly all actives have a fitted effect of over 50% in size; note: potency is the fitted concentration of half-maximal effect). The conditions noted are these: HRE-bla ME-180 viability, CellTiter-Glo luminescence, 17 h; series mostly up to 76.8 µM. A digest of the protocol: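 HRE-bla ME-180; 0.5% dFBS; cpd 17 h, 37C, 5% CO2; CellTiter-Glo lum., 30 min RT, post-FRET read, same wells.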

For `c1ccc(Nc2cccc3ccccc23)cc1`, the Potency in [1] was 40.5 µM (active) and 35.6 µM (active); in [5], 61.9 µM (active) and 61.1 µM (active); in assay [8] it was 15.6 µM (active) and inactive. Moreover, the Potency result in [2], in assay [3], in assay [4], in assay [6] and in assay [7] was “inactive” throughout.
For `Cc1cnccn1`, the Potency result in assay [1], in assay [2], in assay [3], in assay [4], in [5] and in assay [6] was “inactive” in each case.
On to `COc1cccc(CCc2ccccc2OCC(CN(C)C)OC(=O)CCC(=O)O)c1` (stereo not given), for which the Potency entry in assay [1], in assay [2], in assay [3], in [4], in assay [5] and in [6] was “inactive” throughout. For the same compound, the Potency entry in [7], in assay [8] and in assay [9] was “inactive” each time. Moreover, the Potency in assay [10] was 19 µM (active).
With `CC1=CCC(=O)O1`, the Potency result in assay [1], in assay [2], in assay [3], in assay [4], in assay [5] and in assay [6] was “inactive” in each case. For the same compound, the Potency entry in [7], in assay [8] and in assay [10] was “inactive” each time.
Regarding `O=C1NCN(c2ccccc2)C12CCN(CCCC(c1ccc(F)cc1)c1ccc(F)cc1)CC2`, the Potency result in assay [1] and in assay [5] was “inactive” in each case. Besides, the Potency in assay [2] was 16.8 µM (active); in assay [3], 13.3 µM (active); in assay [4] it was 13.3 µM (active).
Turning to `CC(C)c1ccccc1N`, the Potency entry in [1], in assay [2], in [3], in assay [4], in assay [5] and in [6] was “inactive” throughout. Besides, the Potency result in assay [7], in assay [9] and in assay [10] was “inactive” throughout.
In the case of `Oc1ccc(-c2ccc(O)cc2)cc1`, the Potency in [1] was 40.2 µM (active); in assay [5] it was 17.3 µM (active); in assay [10], 49.3 µM (active). The Potency result in assay [2], in [3], in assay [4], in assay [6], in assay [7] and in assay [8] was “inactive” in each case. Further, in assay [9], the Potency result is “inactive”.
With `CN1CN(C)CN(C)C1`, the Potency entry in assay [1], in assay [2], in assay [3], in [4], in [5] and in assay [6] was “inactive” throughout. Also, the Potency result in assay [7], in assay [8], in [9] and in [10] was “inactive” in each case.
As for `CCOC(=O)CC(C)O` (stereo not given), the Potency result in [1], in [2], in assay [3], in [4], in assay [5] and in assay [6] was “inactive” in each case. The Potency entry in assay [7], in assay [8] and in [10] was “inactive” throughout.
As to `CC[N+](CC)(CC)Cc1ccccc1`, the Potency entry in [1], in assay [2], in assay [3], in [4], in [5] and in assay [6] was “inactive” in each case.
`CCc1cccc(CC)c1N(COC)C(=O)CS(=O)(=O)O`: the Potency entry in [1], in assay [2], in [3], in assay [4], in assay [5] and in assay [6] was “inactive” throughout. For the same compound, the Potency result in [7], in [8], in assay [9] and in assay [10] was “inactive” in each case.
Take `CCCCOC(=O)C(C)CC` (stereo not given): the Potency result in assay [1], in [2], in assay [3], in assay [4], in [5] and in assay [6] was “inactive” in each case. For the same compound, the Potency result in assay [7], in assay [8], in assay [9] and in assay [10] was “inactive” in each case.
As for `CC(COC(=O)c1ccccc1)OC(=O)c1ccccc1` (stereo not given), the Potency result in [1], in assay [2], in assay [3], in assay [4], in [5] and in assay [6] was “inactive” throughout. The Potency entry in assay [7], in [8], in assay [9] and in [10] was “inactive” in each case.
Consider `CO[Si](CCC1CCC2OC2C1)(OC)OC` (stereo not given), for which the Potency result in assay [1], in assay [2], in assay [3], in assay [4], in assay [5] and in assay [6] was “inactive” in each case. For the same compound, the Potency entry in [7], in assay [9] and in [10] was “inactive” throughout.
As for `COC(=O)NCCC[Si](OC)(OC)OC`, the Potency result in [1], in [2], in [3], in assay [4], in assay [5] and in assay [6] was “inactive” each time. In addition, the Potency result in assay [7], in assay [8] and in assay [9] was “inactive” each time.
Regarding `CCO[Si](C)(C)OCC`, the Potency result in [1], in assay [2], in [3], in assay [4], in assay [5] and in [6] was “inactive” in each case. Also, the Potency result in assay [8] and in assay [9] was “inactive” each time.
`O=C1Nc2ccc(Cl)cc2[C@@](C#CC2CC2)(C(F)(F)F)O1`: the Potency result in assay [1], in [2], in assay [3], in assay [4], in assay [5] and in assay [6] was “inactive” each time.
As to `CCC(=O)OCCc1ccccc1`, the Potency result in [1], in assay [2], in assay [3], in assay [4], in [5] and in assay [6] was “inactive” each time.
In the case of `O=C1OC(OC(=O)c2cccnc2Nc2cccc(C(F)(F)F)c2)c2ccccc21` (stereo not given), the Potency entry in [1], in assay [2], in assay [3], in assay [4], in assay [5] and in assay [6] was “inactive” in each case. Also, the Potency result in assay [7], in assay [9] and in assay [10] was “inactive” in each case.
`CCCCCCOc1cc(C)c(O)c(C)c1C`: the Potency entry in [1], in [2], in assay [3], in assay [4], in [7] and in [8] was “inactive” throughout. The results for the Potency in assay [5] and in [6] were 49.2 µM (active) and 55.1 µM (active), respectively.
On to `CCNc1nc(NC(C)CC)nc(OC)n1` (stereo not given), for which the Potency entry in assay [1], in assay [2], in assay [3], in assay [4], in assay [5] and in assay [6] was “inactive” in each case. The Potency result in assay [7], in assay [8], in assay [9] and in [10] was “inactive” in each case.
Take `CN1CCN(C2Cc3ccccc3Sc3ccc(Cl)cc32)CC1` (stereo not given): the Potency result in assay [1], in assay [2], in assay [3], in [4], in assay [5] and in assay [6] was “inactive” in each case. The Potency result in [7] and in assay [9] was “inactive” each time. Besides, the Potency in assay [10] was 23.9 µM (active).
For the compound `CCCCCCCOC(=O)c1ccc(O)cc1`, in assay [1], the Potency is 71 µM (active). For the same compound, the Potency entry in [2], in assay [3], in [4], in [5] and in [6] was “inactive” each time.
`Cc1ccc2ccc3cccc4ccc1c2c34`: the Potency in assay [1] is 35.5 µM (active); in [5], 30.6 µM (active). Besides, the Potency entry in [2], in assay [3], in assay [4], in assay [6], in [7] and in assay [9] was “inactive” throughout.
